Shown are actives, neighbours in structure and some others; about 4% of the full set was active somewhere.
HIF-2a block = HIF-2a reporter inhibitors, primary screen, luminescence, 786-0 RCC cells; AID 624352, 2012; inhibition, % at 18.8 µM; 786-0 RCC cells HIF-2a reporter, luciferase luminescence, overnight; 360,000 compounds, 0.72% hits;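 active means inhibition of the luminescence signal of 40% or more relative to plate controls, in a single-dose primary screen at 18.75 µM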
CF NFkB inh = inhibitors of PAF-induced NF-kB signaling, primary screen, cell-based, GFP fluorescence, uHTS. KKLEB NF-kB-GFP reporter, GFP fluorescence overnight. inhibition, % at 5 µM. 360,000 compounds, 0.86% hits. AID 588850, 2011;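 active means at least 50% inhibition at 5 µM, scaled per plate between neutral and stimulator controls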;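 further: PAF is a Pseudomonas aeruginosa culture filtrate used as stimulus; plate controls were PAF-stimulated DMSO wells for no effect and unstimulated DMSO wells for full effect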
Peg3 promoter = Peg3 promoter-driven luciferase inhibitors, primary screen, cell-based, HeLa, luciferase luminescence | HeLa PEG-Prom luciferase reporter, overnight | inhibition, % at 20 µM | 360,000 compounds, 1.7% hits | AID 588405, 2011;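 active means inhibition of at least 50% at 20 µM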
KKLEB cytotox = cytotoxicity in KKLEB CF airway cells, primary screen, cytotoxicity control for CF NF-kB inhibitor project, cell-based, uHTS, fluorescence assay plates | KKLEB CF airway cells viability, ATPlite luminescence, overnight; stronger effect = lower value; cells stimulated with P. aeruginosa culture filtrate | activity change (cytotoxicity), % at 5 µM | 360,000 compounds, 0.36% hits | AID 602141, 2011;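 active means corrected activity change at or below -50% at 5 µM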
TWEAK-Fn14 inh = inhibitors of TWEAK-Fn14 signaling, primary screen, luciferase reporter cells, uHTS. TWEAK-stimulated Fn14 reporter cells, luciferase luminescence, 8 h. inhibition, % at 10 µM. 360,000 compounds, 2% hits. AID 1159606, 2016; in the data active means inhibition above about 50%
TROY NFkB inh = inhibitors of TROY-driven NF-kB signaling, primary screen, Q293 LMP1-TROYcd cells, NF-kB luciferase, uHTS; Q293 LMP1-TROYcd NF-kB luciferase reporter, 4 h; inhibition, % at 10 µM; 360,000 compounds, 0.98% hits; AID 1347056, 2019;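 active means compounds whose plate-normalised and pattern-corrected inhibition of the luciferase reporter signal at the single screening dose is 50% or more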
Starred values were filed as active, the others as inactive; i = inactive; · = no result shown.

SMILES | HIF-2a block | CF NFkB inh | Peg3 promoter | KKLEB cytotox | TWEAK-Fn14 inh | TROY NFkB inh
CN(/N=C/c1cc(Cl)ccc1O)C1=NS(=O)(=O)c2ccccc21 | -6 | 2 | 24 | -3 | -7 | 30
Oc1ccc(C[C@@H]2CNCCN2CCC23CC4CC(CC(C4)C2)C3)cc1 | 1 | 8 | 51* | -11 | -2 | 12
Cc1cc(Cl)ccc1OCC(=O)NNC(=O)C1CCN(c2ncnc3sc(C)c(C)c23)CC1 | 8 | 8 | 35 | 8 | 82* | 72*
C#Cc1cccc(Nc2nc(NCc3ccccc3)nc3ccsc23)c1 | -164 | 25 | -98 | -23 | 69* | 4
CCS(=O)(=O)N1CCC(C(=O)Oc2ccc(Br)cc2)CC1 | 11 | -10 | -3 | 0 | 79* | -8
CCC(=O)Nc1ccc(NC(=O)CSc2nnnn2Cc2ccccc2)cc1C | -55 | 3 | 1 | 4 | -11 | 10
CC(C)(C)OC(=O)NCc1ccc(CNC(=O)c2[nH]cnc2C(=O)Nc2ccccc2F)cc1 | 3 | 18 | 39 | -6 | 54* | 40
COc1ccc(Cc2[nH]n3c(=O)cc(C(C)C)nc3c2-c2ccccc2)cc1 | 22 | 9 | 52* | -6 | 15 | 34
O=C(CCl)NC(Cc1ccccc1)c1ccccc1 (centres undefined) | 27 | 13 | 42 | -19 | 53* | -23
COc1ccc(OC)c(S(=O)(=O)NC(=O)C2(C)CCN2C(=O)CC2CCCC2)c1 (centres undefined) | 20 | -32 | 4 | -1 | 6 | 2
CCn1c(CCNC(=O)c2ccc(OC)cc2)nnc1SCc1ccc(Cl)cc1Cl | 23 | -10 | 9 | 14 | 12 | 63*
COC(=O)C1CCN(C(=O)COC(=O)c2ccc(OC)c(S(=O)(=O)N3CCCc4ccccc43)c2)CC1 | 2 | -3 | -25 | 8 | 51* | 34
O=C(CN1C(=O)CSc2ccc(S(=O)(=O)N3CCOCC3)cc21)NCCc1ccccc1 | 2 | 22 | 0 | 1 | 97* | -1
Cc1ccc(-c2nc(-c3nccc4ccccc34)oc2-c2ccccc2)cc1 | -87 | 4 | -279 | -2 | -4 | 63*
COC(=O)C1CCN(C(=O)COC(=O)c2cccc(NS(=O)(=O)c3ccccc3)c2)CC1 | 9 | -11 | -1 | -2 | -2 | -15
Cc1ccc(NC(=O)c2cccc3cccnc23)cc1 | -223 | -35 | -343 | -9 | -56 | -58
COc1cc(OC)cc(-c2sc3ccc(OC)cc3c2C#CC2(N)CCCCC2)c1 | 0 | 33 | 95* | -29 | -12 | 13
Fc1ccc(CNC(=S)Nc2cccc(C(F)(F)F)c2)cc1 | 2 | 2 | 69* | 0 | 10 | 21
Fc1ccc2cc(-c3ccccc3F)ncc2c1 | -195 | -10 | -233 | 20 | -19 | -72
CCn1c(SCC(=O)Nc2ccccc2Br)nnc1-c1cnccn1 | 0 | 1 | 2 | -8 | 2 | -8
CC(C)C[C@H]1CN(CCCC[C@H]2CNC(=O)C(=O)N2CC2CCCCC2)C(=O)C(=O)N1Cc1ccccc1 | 2 | · | · | · | 10 | -1
CC1(c2nnnn2Cc2ccccc2)CCC(=O)N1Cc1cccc(C(F)(F)F)c1 (centres undefined) | -7 | · | · | · | 10 | 7
O=C(Nc1cccc(Oc2ccccc2)c1)C1Cc2c(-c3ccccc3)ccnc2O1 (centres undefined) | 3 | 11 | 2 | 0 | 16 | 12
COc1cc(OC)cc(C(=O)Oc2ccc(/C=N/Nc3nc4ccccc4s3)cc2OC)c1 | -198 | -8 | -265 | -5 | -27 | -58
O=C(Nc1ccccn1)c1cccc(S(=O)(=O)N2CCc3ccccc3C2)c1 | 5 | 2 | 14 | -14 | 11 | 6
SMILES | HIF-2a block | CF NFkB inh | Peg3 promoter | KKLEB cytotox | TWEAK-Fn14 inh | TROY NFkB inh
O=C(NCc1ccc2c(c1)OCO2)c1cc(-c2ccccc2)nn1CC1CC(c2cccnc2)=NO1 (centres undefined) | 4 | -34 | -5 | 10 | 2 | -9
C=CCc1cccc2cc(C(=O)Nc3ccc(CC(=O)O)cc3)c(=O)oc12 | 64* | 6 | -40 | -6 | 25 | -19
CCCC(=O)Nc1nnc(SCC(=O)NC2CC2)s1 | -4 | 18 | -9 | 4 | -10 | -15
O=C(O)C1C2CCCCC2=C2CCCCC2C1C(=O)O (centres undefined) | 24 | 19 | 53* | -14 | 3 | 2
COc1ccc(C(=O)c2coc(-c3ccccc3C(=O)O)c2C(=O)O)cc1 | 20 | -5 | 0 | 11 | -6 | -16
c1csc(CCNc2ncnc3sc4c(c23)CCC4)c1 | -17 | 42 | -8 | -21 | 61* | 54*
O=C(Nc1ccccn1)C(=O)Nc1ccccn1 | -218 | -4 | -175 | 10 | 51* | 29
Cc1nc(-c2ccc(C(=O)Nc3ccc(F)cc3)cc2)cs1 | -223 | 8 | -207 | -5 | 36 | -36
CCc1nc2ccccc2c(C(=O)OCC(=O)Nc2cccc(S(=O)(=O)NC3=NCCCCC3)c2)c1C | 7 | -3 | 37 | 0 | 80* | 60*
COc1ccc(N(CC(=O)NCCSc2ccccn2)S(C)(=O)=O)cc1 | 4 | 0 | -7 | 5 | -1 | 5
COc1cc(C(CCN2CCCC2)c2c(OC)cc(OC)c3ccc(=O)oc23)cc(OC)c1OC (centres undefined) | 6 | -7 | -2 | -2 | -1 | -1
CN(C(=O)C1CCN(S(=O)(=O)c2ccccc2)CC1)c1c(N)n(Cc2ccccc2)c(=O)[nH]c1=O | -2 | 4 | -8 | 5 | -5 | -3
O=C(O)c1c2c(nc3ccccc13)/C(=C/c1ccc(OC(F)F)cc1)CCC2 | -136 | 0 | -101 | 6 | -16 | -39
COc1cc(SC)ccc1C(=O)Nc1ccc2ncccc2c1 | -191 | -16 | -274 | -5 | 37 | -7
COc1cc(/C=N/NC(=O)c2nnn(-c3nonc3N)c2C(C)C)ccc1OCc1ccccc1 | -10 | -29 | -96 | 1 | 62* | 37
O=C(Nc1nc2c(Cl)cccc2s1)c1ccc([N+](=O)[O-])o1 | -154 | -25 | -12 | 1 | 14 | 22
Cc1cc(C)n(S(=O)(=O)c2ccc(F)cc2)n1 | 8 | -10 | 13 | -17 | 73* | -2
COc1ccccc1C(=O)Nc1c(C(=O)N(CCN(C)C)Cc2ccco2)oc2ccccc12 | -3 | 13 | 92* | -31 | -14 | -39
O=C1C=CC(=O)N1Cc1ccccc1 | 1 | 76* | 104* | -21 | 0 | -1

Bioassay records from PubChem.
